Values joined by “and” are separate entries in the source; they are usually repeats but may differ in a detail not shown here. Equal entries are not always repeated. About 2,000 (36%) of roughly 5,500 compounds were called active. About 18% were inconclusive and are not listed. Cut-off read from the data, not from the text of the source: active = normalized growth mostly below about 0.91 (no sharp cut-off); inconclusive = no clear call, values can overlap the other calls; inactive = mostly above about 0.92. Some of the results follow.
Assay: chemical genetic growth profiling, strain panel (AID 1159580);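 note: tested at 20 µM; growth read once vehicle control cultures reached saturation at 30 °C; 1 = growth at the plate median or of vehicle wells; lower values mean less growth of the strain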
Conditions: S. cerevisiae deletion strains, growth OD

Measured: normalized growth

COc1cc(C(=O)NCc2ccc(OCCN(C)C)cc2)cc(OC)c1OC
inactive: locus YAL013W, strain DEP1, hits give low values 1 | locus YAL021C, strain ccr4, hits give low values 0.993 | locus YAL026C, strain drs2, hits give low values 0.998 | locus YAL030W, strain snc1, hits give low values 1 | locus YBL061C, strain skt5, hits give low values 0.981 | locus YBR009C, strain hhf1, hits give low values 1 | locus YBR021W, strain FUR4, hits give low values 1.03 | locus YBR023C, strain chs3, hits give low values 0.985 | locus YBR171W, strain sec66, hits give low values 0.999 | locus YBR229C, strain ROT2, hits give low values 0.951 | locus YBR231C, strain swc5, hits give low values 0.99 | locus YBR279W, strain paf1, hits give low values 1 | locus YCL011C, strain gbp2, hits give low values 1.01 | locus YCL016C, strain dcc1, hits give low values 0.98 | locus YCL029C, strain bik1, hits give low values 0.977 | locus YCL061C, strain MRC1, hits give low values 1 | locus YCL069W, strain vba3, hits give low values 0.995 | locus YCR088W, strain abp1, hits give low values 0.99 | locus YDL005C, strain med2, hits give low values 1.01 | locus YDL035C, strain GPR1, hits give low values 1.01 | locus YDL040C, strain nat1, hits give low values 1.02 | locus YDL074C, strain BRE1, hits give low values 0.951 | locus YDL101C, strain DUN1, hits give low values 0.973 | locus YDL134C, strain PPH21, hits give low values 0.996 | locus YDL185W, strain tfp1, hits give low values 0.979 | locus YDL192W, strain arf1, hits give low values 0.982 | locus YDR001C, strain nth1, hits give low values 1 | locus YDR069C, strain doa4, hits give low values 1 | locus YDR101C, strain arx1, hits give low values 0.93 | locus YDR137W, strain rgp1, hits give low values 1.01 | locus YDR150W, strain NUM1, hits give low values 0.974 | locus YDR159W, strain sac3, hits give low values 0.953 | locus YDR162C, strain NBP2, hits give low values 1.01 | locus YDR195W, strain ref2 0.997 | locus YDR297W, strain sur2, hits give low values 0.981 | locus YDR318W, strain mcm21, hits give low values 0.992 | locus YDR334W, strain swr1, hits give low values 0.99 | locus YDR335W, strain msn5, hits give low values 0.982 | locus YDR388W, hits give low values 0.988 | locus YDR392W, strain spt3, hits give low values 0.833 | locus YDR502C, strain sam2, hits give low values 0.985 | locus YEL003W, strain gim4, hits give low values 1 | locus YEL037C, strain rad23, hits give low values 0.988 | locus YEL061C, strain CIN8 (second series), hits give low values 0.978 | locus YEL061C, strain CIN8, hits give low values 0.978 | locus YER015W, strain faa2, hits give low values 0.991 | locus YER016W, strain bim1, hits give low values 0.994 | locus YER110C, hits give low values 0.984 | locus YER111C, strain swi4, hits give low values 0.982 | locus YER155C, strain BEM2 (second series), hits give low values 0.988 | locus YER155C, strain BEM2, hits give low values 0.996 | locus YER167W, strain BCK2, hits give low values 0.997 | locus YFR010W, strain ubp6, hits give low values 1 | locus YGL078C, strain dbp3, hits give low values 0.981 | locus YGL086W, strain mad1, hits give low values 0.966 | locus YGL167C, strain pmr1, hits give low values 1 | locus YGL173C, strain kem1, hits give low values 1 | locus YGL227W, strain vid30, hits give low values 1.01 | locus YGL240W, strain doc1, hits give low values 0.984 | locus YGL248W, strain PDE1, hits give low values 0.975 | locus YGL253W, strain hxk2, hits give low values 0.993 | locus YGR078C, strain PAC10, hits give low values 0.963 | locus YGR135W, strain pre9, hits give low values 1.06 | locus YGR229C, strain SMI1, hits give low values 1.02 | locus YGR252W, strain gcn5, hits give low values 1.03 | locus YHR013C, strain ard1, hits give low values 0.949 | locus YHR027C, strain rpn1, hits give low values 0.979 | locus YHR030C, strain SLT2, hits give low values 0.985 and 0.966 | locus YHR079C, strain IRE1 (second series), hits give low values 0.976 | locus YHR079C, strain IRE1, hits give low values 0.976 | locus YHR094C, strain hxt1, hits give low values 0.979 | locus YHR129C, strain ARP1, hits give low values 0.995 | locus YHR142W, strain chs7, hits give low values 0.982 | locus YHR200W, strain rpn10, hits give low values 0.983 | locus YIL066C, strain RNR3, hits give low values 0.963 | locus YIL073C, strain SPO22, hits give low values 1.04 | locus YIL125W, strain kgd1, hits give low values 0.976 | locus YIR030C, strain dcg1, hits give low values 0.989 | locus YJL092W, strain hpr5, hits give low values 0.997 | locus YJL095W, strain BCK1 (second series), hits give low values 0.988 | locus YJL095W, strain BCK1, hits give low values 0.991 and 0.995 | locus YJL115W, strain asf1, hits give low values 0.993 | locus YJL129C, strain trk1, hits give low values 0.981 | locus YJL134W, strain LCB3, hits give low values 0.993 | locus YJL154C, strain vps35, hits give low values 1.02 | locus YJL164C, strain tpk1, hits give low values 1 | locus YJL166W, strain qcr8, hits give low values 0.988 | locus YJL168C, strain set2, hits give low values 0.979 | locus YJL187C, strain SWE1 (second series), hits give low values 0.953
